Shown are actives, neighbours in structure and some others; about 3% of the full set was active somewhere.
PAFAH2 inh – inhibitors of human PAFAH2. 0.99% of 340,000 active. inhibition, % at 3.39 µM. AID 492956. recombinant PAFAH2, FP-rhodamine activity probe, fluorescence polarization. Q99487;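 active means inhibition above the mean over all tested compounds plus 3 SD, cut at about 30% in these data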;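 further: inhibitors block probe labeling of enzyme so polarization drops; 0% = enzyme with DMSO and 100% = wells lacking PAFAH2 protein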
PAFAH1B2 FP inh – PAFAH1B2 (human) inhibition | recombinant PAFAH1B2, FP-rhodamine activity probe, fluorescence polarization | P68402 | 1.2% of 340,000 active | inhibition, % at 3.39 µM;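 active means inhibition above the mean of all tested compounds plus 3 SD, cut at about 24% in these data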;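 further: 0% = enzyme with DMSO and 100% = wells lacking PAFAH1B2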
Fh CTSL1 inh – counter-screen for PFM18AAP inhibitors: inhibitors of F. hepatica cathepsin L1; 0.49% of 300,000 active; AID 1906; inhibition, % at 5.96 µM; recombinant F. hepatica cathepsin L1, Z-Leu-Arg-MCA fluorescence;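 active means inhibition above the mean of all tested compounds plus 3 SD, set per screening campaign, cut at about 17% in these data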;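 further: 0% = plate median of test compound wells and 100% = 1 µM Z-Phe-Ala-diazomethylketone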
PAFAH1B3 inh – PAFAH1B3 (human) inhibition; recombinant PAFAH1B3, FP-rhodamine probe, fluorescence polarization; 0.28% of 340,000 active; Q15102; inhibition, % at 3.39 µM; AID 492972;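 active means inhibition above the screen-wide average of all tested compounds plus 3 SD, cut at about 25% in these data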;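 further: 0% = enzyme with DMSO only and 100% = wells lacking PAFAH1B3 protein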
Target sequence (Q15102 whole entry, looked up): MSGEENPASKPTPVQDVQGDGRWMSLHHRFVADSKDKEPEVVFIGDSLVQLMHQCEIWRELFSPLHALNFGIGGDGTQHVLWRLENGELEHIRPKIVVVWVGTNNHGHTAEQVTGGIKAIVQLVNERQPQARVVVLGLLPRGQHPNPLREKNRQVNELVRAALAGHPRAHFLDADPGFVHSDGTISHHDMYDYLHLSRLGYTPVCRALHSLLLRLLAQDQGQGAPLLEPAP
PP5 primary – PP5 (human) phosphatase inhibition | P53041 | purified PP5c, OMFP substrate fluorescence | inhibition, % at 6.7 µM | 0.18% of 320,000 active | AID 1987;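 active means inhibition above the campaign's mean inhibition across all tested compounds plus 3 SD, cut at about 9.5% in these data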;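 further: 0% = DMSO only and 100% = 100 µM cantharidin control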
pPAFAH FP inh – inhibitors of human plasma PAF acetylhydrolase (pPAFAH); recombinant pPAFAH, FP-rhodamine probe fluorescence polarization; 1.5% of 330,000 active; inhibition, % at 3.39 µM; Q13093; AID 463082;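 active means inhibition above the mean inhibition across the screen plus 3 SD, cut at about 25% in these data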;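 further: inhibitors block binding of the rhodamine activity-based probe so polarization drops; 0% = enzyme with DMSO and 100% = wells lacking pPAFAH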
Target sequence (Q13093 whole entry, looked up): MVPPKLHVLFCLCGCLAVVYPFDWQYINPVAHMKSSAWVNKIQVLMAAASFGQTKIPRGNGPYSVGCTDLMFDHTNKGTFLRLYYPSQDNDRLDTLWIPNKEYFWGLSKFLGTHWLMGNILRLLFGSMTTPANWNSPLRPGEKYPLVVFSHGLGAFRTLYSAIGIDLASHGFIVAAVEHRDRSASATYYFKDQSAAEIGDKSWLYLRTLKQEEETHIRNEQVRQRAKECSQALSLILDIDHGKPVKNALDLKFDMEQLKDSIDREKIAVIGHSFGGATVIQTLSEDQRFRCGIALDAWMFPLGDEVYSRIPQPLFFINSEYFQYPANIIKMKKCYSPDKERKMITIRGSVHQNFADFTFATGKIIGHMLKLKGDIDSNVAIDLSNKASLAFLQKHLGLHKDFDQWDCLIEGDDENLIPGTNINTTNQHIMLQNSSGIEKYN
PP5 inh confirm – PP5 (human) inhibition, confirmation. shares compounds with PP5 primary. Purified PP5, fluorogenic phosphatase substrate, fluorescence. 22% of 460 active. inhibition, % at 6.7 µM; in the data active means inhibition above about 9.5%
PP1 inh counter – PP1 phosphatase inhibition, counter-screen for PP5 inhibitors; shares compounds with PP5 primary; PP1 enzyme, fluorescent phosphatase substrate; inhibition, % at 6.7 µM; 4% of 460 active; in the data active means inhibition above about 16%
Numbers without * were called inactive; . = no result shown.

SMILES | PAFAH2 inh | PAFAH1B2 FP inh | Fh CTSL1 inh | PAFAH1B3 inh | PP5 primary | pPAFAH FP inh | PP5 inh confirm | PP1 inh counter
O=CN1CCCN(Cc2nc(-c3cccc(Cl)c3)no2)CC1 | -5 | 3 | -6 | 2 | 1 | 2 | . | .
COc1ccc(Cl)cc1NC(=O)COC(=O)/C=C/c1c(C)nn(C2CCS(=O)(=O)C2)c1Cl (configuration not stated) | 1 | 1 | -8 | -3 | 4 | 14 | . | .
OCCCNc1c2ccccc2nc2ccccc12 | -6 | 3 | -1 | -6 | -1 | 2 | . | .
COc1ccccc1CNC(=O)Cn1cc([N+](=O)[O-])ccc1=O | 1 | 1 | 0 | 8 | 3 | 8 | . | .
O=[N+]([O-])c1cc(/C=N/O)ccc1Sc1ccccc1 | 9 | 3 | 1 | 3 | 10* | 12 | 2 | 2
N#Cc1cccc(C(=O)OCC(=O)NCc2ccco2)c1 | 13 | 0 | -5 | 7 | 0 | -8 | . | .
CC(=O)C1=C(c2ccc(Br)cc2)C(=O)c2ccccc2C1=O | 10 | 2 | -3 | -4 | 11* | 14 | 10* | 5
CCN(CC)CCN(Cc1cc2cc3c(cc2[nH]c1=O)OCO3)C(=S)NCCCOC | 1 | -3 | 0 | 7 | 12* | 2 | -5 | -4
COc1cccc(CN2CC(C(=O)NCCCn3cccn3)CCC2=O)c1 (configuration not stated) | -5 | 6 | 6 | 5 | 2 | 1 | . | .
CCn1c(NC(=O)c2ccco2)c(-c2ccccc2Cl)c(=O)c2ccccc21 | -3 | 3 | -1 | 3 | 12* | 5 | -8 | -5
COc1ccc2nc(C(F)(F)C(F)(F)F)c(C#N)c(N)c2c1 | -2 | 5 | 0 | 6 | 9.8* | -4 | 9 | 7
CCc1ccc(-c2cc(C)no2)cc1S(=O)(=O)N1CCN(c2cc(C)ccc2C)CC1 | -2 | -3 | 1 | 2 | 1 | -4 | . | .
O=C(NCc1ccc2c(c1)OCO2)c1cc2c(s1)CSC2 | 6 | -1 | 0 | 0 | 3 | 21 | . | .
COc1cc(/C=N/n2cnnc2)ccc1OCCOc1ccccc1 | -2 | 4 | 1 | 2 | 1 | 3 | . | .
COc1cc(C=O)ccc1OCCSc1ccc(Cl)cc1 | 1 | 56* | 1 | 1 | 15* | 21 | -1 | -1
CCSc1nc2ccccc2c(=O)n1CCc1ccc(OC)c(OC)c1 | -1 | 0 | 9 | 4 | 10* | -6 | -1 | 0
CN(C)c1cc(N/N=C\c2ccccc2)nc(N(C)C)n1 | -1 | -3 | 0 | 8 | 16* | 7 | 38* | 7
Oc1ccc(N=Cc2ccc(-c3cccs3)s2)cc1 | 9 | 14 | 40* | 16 | 11* | 22 | 0 | -2
O=c1[nH][nH]c(-c2ccccc2)c1C=Nc1ccccc1 | -8 | -4 | 1 | 2 | -1 | 4 | . | .
O=C(Cc1ccc(S(=O)(=O)N2CCOCC2)s1)Nc1cc(C(F)(F)F)cc(C(F)(F)F)c1 | -10 | -6 | . | -3 | 9.7* | -5 | 13* | 9
CCCOc1ccc(C(=O)N/N=C/c2c[nH]c3ccc(Br)cc23)cc1 | 0 | 7 | 8 | 9 | 12* | 27* | 5 | 2
CC(C)=C1C(=O)NN(c2cccc(Cl)c2)C1=O | 9 | 8 | 0 | 6 | 0 | 23 | . | .
O=C(NNC(=O)C12CC3CC(CC(C3)C1)C2)c1cnccn1 | 10 | 1 | -8 | 2 | 0 | 0 | . | .
COc1ccc(-n2cc3c(-c4cccc(Br)c4)nnc(C)c3n2)cc1 | -1 | -8 | 4 | -9 | 3 | 8 | . | .
COc1cc(OC)c(C2C(C(=O)Nc3ccc(C)cc3C)=C(C)Nc3ncnn32)cc1OC (configuration not stated) | 3 | 5 | -5 | 4 | 15* | -3 | -3 | -3
SMILES | PAFAH2 inh | PAFAH1B2 FP inh | Fh CTSL1 inh | PAFAH1B3 inh | PP5 primary | pPAFAH FP inh | PP5 inh confirm | PP1 inh counter
Cc1nc2c(=O)n(C)c(=O)n(C)c2nc1Cl | 0 | 7 | 0 | -7 | 3 | 8 | . | .
O=C1C(=O)N(Cc2cccs2)c2ccccc21 | 7 | 7 | -7 | 19 | 1 | 3 | . | .
O=C(O)[C@@H](O)[C@H](O)C(=O)O | -6 | -1 | -1 | 8 | 11* | -2 | 7 | 0
COc1ccc(C2=NN(C(=O)CN3CCCCC3)C(c3ccc(OC)cc3)C2)cc1 (configuration not stated) | 3 | 5 | 5 | 10 | 17* | 6 | -3 | -4
CCN(CC)C(=O)Cn1cc([N+](=O)[O-])cc1[N+](=O)[O-] | 7 | 6 | . | 7 | . | . | . | .
CC(C)CNC(=S)NNC(=O)c1csc2c1CCCC2 | -1 | 2 | -2 | 7 | 4 | 0 | . | .
COc1cc(C(=O)OCCc2cc3ccccc3c(=O)o2)cc(OC)c1OC | 5 | -5 | . | -1 | 2 | 3 | . | .
NNC(=O)CCc1ccc(S(=O)(=O)N2CCOCC2)cc1 | 5 | 2 | 0 | 7 | 11* | 3 | -1 | -1
CCCCNS(=O)(=O)c1ccc(NC(=O)C(Sc2ccccc2)c2ccccc2)cc1 (configuration not stated) | -74 | -37 | 0 | -58 | 10* | -45 | 4 | 3
O=C(Nc1ccccc1C(=O)N1CCOCC1)C1CC(=O)N(C2CCCC2)C1 (configuration not stated) | -11 | 0 | -2 | 4 | 13* | 2 | -3 | -4
Nc1c(C(=O)NCc2ccc3c(c2)OCO3)c2nc3ccccc3nc2n1CCCN1CCOCC1 | 4 | 1 | 2 | 14 | 9.7* | 24 | 13* | 4
O=C(Nc1cccc(N=Cc2cc(Br)cc(Br)c2O)c1)c1ccco1 | 8 | 0 | -2 | 9 | -1 | 17 | . | .
Cc1cc(C(=O)CSc2nc3ccccc3c(=O)[nH]2)c(C)n1CC1CCCO1 (configuration not stated) | 2 | -1 | 1 | 6 | 15* | 1 | -4 | -2
CCCCn1c(=O)[nH]c2nc3cc(NC(C)=O)ccc3nc2c1=O | 7 | 6 | 3 | 5 | 3 | 4 | . | .
CCc1cc(Cn2nc(-c3ccccc3)cc2C(=O)NCc2cccc(Br)c2)on1 | -26 | -30 | . | -49 | . | -24 | . | .
COc1ccccc1/C=N/Nc1cc(N(C)C)nc(N(C)C)n1 | 1 | 1 | 2 | 2 | 18* | 12 | 30* | 5
Cn1cccc1C(=O)OCC(=O)Nc1cccc(S(=O)(=O)N2CCOCC2)c1 | 29 | 2 | -14 | 5 | 0 | -2 | . | .
